# Bioassay records (PubChem BioAssay)
# This is a sample that favours compounds with a hit; in the whole collection about 2.4% have one here.
# POLI inh = qHTS for Inhibitors of Polymerase Iota; DNA polymerase iota (Homo sapiens), Q9UNA4; 390,000 compounds, 1% hits; Potency, µM (highest dose often 115 µM), without a hit: at the top dose activity, negative = inhibition, usual class: inhibitors; AID 588590, 2011; Pol iota fluorescent replication assay, 10 min; note: potency is the fitted concentration of half-maximal effect
#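 Pol iota at 10 nM preincubated 15 min with compounds at room temperature; reaction started with fluorescent substrate, 50 nM final. Fluorescence read kinetically at 0 and 10 min; buffer-only wells as negative control.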
# Pol beta inh-1 = qHTS Assay for Inhibitors of DNA Polymerase Beta; P06746; Pol beta primer extension/strand displacement, fluorescence kinetic; Potency, µM (series often up to 114 µM), for the others: top-dose activity change, negative = inhibition, actives largely listed as inhibitors; 340,000 compounds, 1.3% hits; AID 485314, 2010; note: potency is the fitted concentration of half-maximal effect; % is set by controls: 0 for no effect and ±100 for the full control effect
#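 Enzyme-only controls used 10 nM Pol beta; buffer lacking enzyme served as negative control. Compound preincubated 15 min, then 50 nM substrate added; 0 and 10 min reads at room temperature.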
# FEN1 inh = qHTS Assay for the Inhibitors of Human Flap endonuclease 1 (FEN1); Potency, µM (top dose mostly 114 µM), for inactives: at the top dose activity change, negative = inhibition, hits mostly inhibitors; 390,000 compounds, 0.35% hits; Recombinant FEN1 flap cleavage, fluorescence, 15 min; P39748; note: potency is the fitted concentration of half-maximal effect; % is set by controls: 0 for no effect and ±100 for the full control effect; nearly all actives have a fitted effect of over 65% in size
#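 Quantitative HTS format: each compound was titrated, incubated with 10 nM nuclease for 15 min at room temperature, then challenged with flap substrate at 50 nM final. Signal change over 15 min gave concentration–effect curves.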
# Pol eta inh-1 = qHTS for Inhibitors of Polymerase Eta; DNA polymerase eta (Homo sapiens), Q9Y253; recombinant Pol eta, fluorescent DNA replication assay; Potency, µM (doses to about 114 µM), inactives show at the highest dose activity change, negative = inhibition, hits mostly inhibitors; 390,000 compounds, 1.2% hits; note: potency is the fitted concentration of half-maximal effect; % is set by controls: 0 for no effect and ±100 for the full control effect
#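 Pol eta (10 nM) was preincubated with compounds for 15 min at room temperature, after which fluorescent replication substrate (50 nM final) was added to start the reaction. Fluorescence was read kinetically at 0 and 10 min.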
# WRN helicase inh = qHTS for Inhibitors of WRN Helicase; Potency, µM (highest dose often 114 µM), inactives show at the top dose activity change, negative = inhibition, usual class: inhibitors; WRN helicase unwinding, fluorescent forked duplex, kinetic; Bifunctional 3'-5' exonuclease/ATP-dependent helicase WRN (Homo sapiens), Q14191; AID 651768, 2012; 360,000 compounds, 0.46% hits; note: potency is the fitted concentration of half-maximal effect; % is set by controls: 0 for no effect and ±100 for the full control effect; nearly all actives have a fitted effect of over 55% in size
#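 Screening of the MLSMR collection measured strand separation of a quenched forked DNA duplex (100 nM) by 20 nM WRN with 2 mM ATP, all final. Compounds were preincubated with enzyme 15 min at room temperature.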
# Pol kappa inh-1 = qHTS for Inhibitors of Polymerase Kappa; DNA polymerase kappa (Homo sapiens), Q9UBT6; purified Pol kappa, fluorescent DNA synthesis assay, 10 min; Potency, µM (doses to about 107 µM), for inactives: at the top dose activity, negative = inhibition, usual class: inhibitors; 400,000 compounds, 0.53% hits; AID 588579, 2011; note: potency is the fitted concentration of half-maximal effect; % is set by controls: 0 for no effect and ±100 for the full control effect
#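 Pol kappa 10 nM + cpd, 15 min RT; start w/ substrate 50 nM final; fluorescence kinetic read, 0 and 10 min. Neg ctrl: buffer, no enzyme.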
# Pol beta inh-2 = Inhibitors of DNA Polymerase Beta: Hit validation | Potency, µM, most hits filed as inhibitors | 250 compounds, 87% hits | Pol beta primer extension/strand displacement, fluorescence kinetic | shares compounds with Pol beta inh-1 | AID 540280, 2011; calls by dose curve; note: potency is the fitted concentration of half-maximal effect
# Klenow counter = Inhibitors of DNA Polymerase Beta: Hit Validation in Klenow Fragment Assay; 250 tested, under 10 active; Klenow exo- polymerase counter-screen, fluorescent DNA substrate; activity change, negative = inhibition, % at 57.1 µM; shares compounds with Pol beta inh-1
# HIV RT counter = Inhibitors of DNA Polymerase Beta: Hit Validation in HIV-RT Assay. 250 tested, under 10 active. HIV-1 RT polymerase activity, counter-screen. shares compounds with Pol beta inh-1. activity % (negative = inhibition, positive = activation), % at 57.1 µM
# POLB inh gel = Inhibitors of DNA Polymerase Beta: Hit Validation in Radiolabeled Extension Assay | 110 compounds, 91% hits | inhibition, % at 10 µM | shares compounds with Pol beta inh-1 | radiolabeled primer extension gel assay, phosphorimager;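 active = inhibition at 10 µM of 30% or more; inconclusive = no clear call, values can overlap the other calls; inactive = inhibition at 10 µM under 30%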
# PGK validate = qHTS for inhibitors of Phosphogylcerate Kinase: Hit Validation Screen. TbPGK coupled GAPDH assay, Kinase-Glo luminescence. Potency, µM (titrated, usually from 57.5 µM), without a hit: at the top dose activity change, negative = inhibition, most hits filed as inhibitors. shares compounds with Pol kappa inh-1. 500 compounds, 79% hits. AID 686980, 2013; note: potency is the fitted concentration of half-maximal effect; % is set by controls: 0 for no effect and ±100 for the full control effect; nearly all actives have a fitted effect of over 65% in size
# POLI cherry-pick = qHTS for Inhibitors of Polymerase Iota: Confirmatory Assay for Cherry-picked Compounds. 1,500 compounds, 77% hits. shares compounds with Pol kappa inh-1. AID 720496, 2013. Potency, µM, actives largely listed as inhibitors. Pol iota primer extension, TAMRA/BHQ fluorescence; note: potency is the fitted concentration of half-maximal effect
# Pol kappa inh-2 = qHTS for Inhibitors of Polymerase Kappa: Confirmatory Assay for Cherry-picked Compounds; shares compounds with Pol eta inh-1; purified Pol-kappa, fluorescent strand-displacement substrate; Potency, µM, hits mostly inhibitors; 920 compounds, 76% hits; AID 720501, 2013; note: potency is the fitted concentration of half-maximal effect
# Pol eta inh-2 = qHTS for Inhibitors of Polymerase Eta: Confirmatory Assay for Cherry-picked Compounds; shares compounds with Pol eta inh-1; Pol eta primer extension, TAMRA/BHQ fluorescence, 10 min; Potency, µM, actives largely listed as inhibitors; 2,600 compounds, 64% hits; AID 720502, 2013; note: potency is the fitted concentration of half-maximal effect
# * = called active by the depositor; ? = inconclusive; . = not tested or not shown; [ ] = remark or other dose. Unless noted, calls come from the whole dose curve; as a rule, active = well fitted curve in the direction sought with a large enough effect; inconclusive = small, poorly fitted or top-dose-only effect, or another doubt; inactive = no such curve, though single readings can be large; an effect the other way counts as inactive or inconclusive.
SMILES,POLI inh,Pol beta inh-1,FEN1 inh,Pol eta inh-1,WRN helicase inh,Pol kappa inh-1,Pol beta inh-2,Klenow counter,HIV RT counter,POLB inh gel,POLI cherry-pick,Pol eta inh-2,others
CCN(C(=O)CCS(=O)(=O)c1cc2[nH]c(=O)c(=O)[nH]c2cc1C)c1ccccc1,-1%,20%,-8%,11%,.,0%,.,.,.,.,.,.,
CCCCSc1ccc2nc(-c3ccc(C#N)cc3)cn2c1,2%,4%,-14%,-6%,-11%,-16%,.,.,.,.,.,.,
Cc1cccc(C)c1NC(=O)CN(C)C(=O)c1cccc(-n2cccc2)c1,8.9µM*,.,-21%,10µM*,71µM*,?,.,.,.,.,?,.,
O=C(CSc1ccsc1[N+](=O)[O-])Nc1cc(F)ccc1F,?,13µM*,?,7.1µM*,?,25µM*,25*,-33,-5,99*,67*,43*,PGK validate=15µM*
CCOC(=O)c1cnc(-n2[nH]c(C)cc2=O)[nH]c1=O,0.89µM*,3.2µM*,-23%,?,56µM*,8.9µM*,32*,-30,8,89*,27*,11*,
O=C(N/N=C/c1ccco1)c1cccc(N2Cc3ccccc3C2)c1,10µM*,13µM*,?,7.9µM*,-20%[11.6 µM],35µM*,16*,-14,20,.,42*,43*,Pol kappa inh-2=17*
CCNC(=O)COC(=O)c1cc(-c2ccco2)nc2ccccc12,8.9µM*,13µM*,?,20µM*,-21%[11.6 µM],35µM*,25*,-20,5,98*,34*,38*,
Cc1ccc2c(/C=C/c3ccc(N(C)C)cc3)ccnc2c1,12%,.,-10%,.,.,-16%,.,.,.,.,.,.,
COc1ccc(CNc2ncnc3cc(Cl)ccc23)cc1OC,154%,-22%,2%,-17%,6%,-8%,.,.,.,.,.,.,
N[C@H](CSSC[C@@H](N)C(=O)O)C(=O)O,.,.,.,.,.,14%[60.1 µM],.,.,.,.,.,.,
C=C(C)C(=O)Nc1cccc(C2=NOC3(C2)C[C@H](C(N)=O)N(C(=O)c2ccccc2)C3)c1 (stereo partly drawn),50µM*,18µM*,-17%,13µM*,-6%[11.6 µM],?,28*,-32,-1,86*,.,27*,PGK validate=?
CCOC(=O)c1ccccc1NC(=O)c1ccc2nccnc2c1,?,8.9µM*,?,20µM*,-12%,?,28*,-3,3,54*,?,30*,
Cc1c(C#N)c(NC(=O)COC(=O)c2cc(Cl)c3c(c2)OCCCO3)n(Cc2ccco2)c1C,-24%,.,4%,.,.,-9%,.,.,.,.,.,.,
CCC1(CC)NC(=O)N(CC(=O)Nc2sc3c(c2C(N)=O)CCC3)C1=O,13µM*,16µM*,-28%,25µM*,?,?,28*,-20,-10,95*,.,?,
CC1Cc2ccccc2N1S(=O)(=O)c1nnc(NC(=O)c2ccccc2Br)s1 (stereo not drawn),34%,-13%,-1%,?,.,5%,.,.,.,.,.,?,
CC(/C=C/c1ccc(N(C)C)cc1)=N\N=C(/N)SC1CC(=O)N(c2ccc(C(=O)O)cc2)C1=O (stereo not drawn),15%,4%,3%,45µM*,-20%,-14%,.,.,.,.,67*,?,Pol kappa inh-2=42*
CSc1ccccc1NC(=O)c1noc2c1CCC2,20µM*,10µM*,?,28µM*,?,?,32*,-10,3,93*,67*,60*,
CC(=O)NC1C(O)O[C@H](C(=O)O)[C@@H](O)[C@@H]1O (stereo partly drawn),.,.,.,.,.,14%[60.1 µM],.,.,.,.,.,.,
COc1ccc(C(=O)Nc2ccc(S(=O)(=O)Nc3nccc(C)n3)cc2)cc1,-14%,32%,-3%,-10%,-1%,-10%,.,.,.,.,.,.,
Cc1cc(C(F)F)n2nc(C(=O)Nc3sc4c(c3C(N)=O)CCC4)nc2n1,20µM*,16µM*,?,20µM*,-36%[57.1 µM],?,32*,-13,-14,18,?,?,
